Compounds without any hit were thinned out: in the full panel of roughly 83,000, 20% have a hit.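 How to read the values: 0–100, growth inhibition (40 = 60% inhibited); 0, no net growth; -100 to 0, cell death (-40 = 40% of starting cells died; -100 = all dead).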 A number with no mark means an inactive call. Active and inactive are the calls of the source. Rule for the calls: active = growth percent below 10; inactive = the rest.

Test systems include NCI-H23 lung; NCI-H226 lung; NCI-H322M lung; NCI-H460 lung; HOP-92 NSCLC; NCI-H522 lung; A549/ATCC NSCLC; 786-0 renal; COLO 205 colon; HOP-62 NSCLC.
Holding throughout (assay): NCI-60 one-dose screen, 48 h (100 = growth as untreated, 0 = no growth, -100 = all killed)
Holding throughout (settings): 10 µM unless noted

On to `COc1cccc2c1c(C(=O)c1ccco1)cn2Cc1ccc(F)cc1`, for which the growth with NCI-H23 lung is 111%; in the test on NCI-H226 lung it was 96.3%; in the test with NCI-H322M lung it was 115%; in the test with NCI-H460 lung, 113%; in the test with HOP-92 NSCLC, 63.4%; in the test with NCI-H522 lung, 76.2%. Moreover, the growth with A549/ATCC NSCLC is 112%; with 786-0 renal, 110%; in the test on COLO 205 colon, 123%.
As to `CC(C)(C)N1CC1C#N` (centres undefined), the growth was 99.5% with NCI-H23 lung; 103% with NCI-H226 lung; 96.3% with NCI-H322M lung; 105% with NCI-H460 lung; 105% in the test with HOP-92 NSCLC; 96% in the test with NCI-H522 lung. Further, the growth in the test with A549/ATCC NSCLC was 105%; with 786-0 renal it was 98.6%; with COLO 205 colon, 98.7%.
Take `COC(=O)[C@H](Cc1ccccc1)NNC(=O)c1csc([C@@H](C[C@H](C(C)C)N(C)C(=O)[C@@H](NC(=O)[C@H]2CCCCN2C)C2CC2)OC(C)=O)n1`: the growth was 29.2% in the test on NCI-H23 lung; 36.5% in the test on NCI-H226 lung; 46.7% in the test with NCI-H322M lung; 3.02% (active) in the test on NCI-H460 lung; 3.84% (active) with HOP-92 NSCLC; -19.2% (active) in the test with NCI-H522 lung. In addition, the figures for the growth in the test with 786-0 renal and with COLO 205 colon were 11.9% and -60.3% (active), respectively.
Regarding `COC(=O)[C@@H](C)C[C@H](Cc1ccccc1)NC(=O)c1cccc([C@@H](C[C@H](C(C)C)N(C)C(=O)[C@@H](NC(=O)[C@H]2CCCCN2C)C(C)C)OC(C)=O)n1`, the growth is 38.9% with NCI-H23 lung; 68.1% in the test on NCI-H226 lung; 47.6% in the test on NCI-H322M lung; 7.05% (active) in the test with NCI-H460 lung; 53.7% in the test on HOP-92 NSCLC; -22.2% (active) in the test on NCI-H522 lung. Also, the growth is 14.2% in the test on A549/ATCC NSCLC, 14.4% in the test on 786-0 renal and -54.5% (active) with COLO 205 colon.
As to `Cc1cc(-c2nc3cc(F)ccc3[se]2)cc(F)c1N`, the growth with NCI-H23 lung was 59.5%; in the test with NCI-H226 lung, 34.9%; in the test with NCI-H322M lung, 83.8%; in the test on NCI-H460 lung, 23.1%; in the test on HOP-92 NSCLC it was 79.2%; in the test on NCI-H522 lung it was 83.1%. The growth in the test with A549/ATCC NSCLC was 66.9%; in the test with 786-0 renal, 103%; in the test on COLO 205 colon it was 52.4%.
Regarding `C/C(=C\c1ccn(-c2ccc(N)cc2)n1)[C@@H]1C[C@@H]2O[C@]2(C)CCC[C@H](C)[C@H](O)[C@@H](C)C(=O)C(C)(C)[C@@H](O)CC(=O)O1`, the growth in the test with NCI-H23 lung was 26.1%; in the test on NCI-H226 lung it was 31.7%; in the test with NCI-H322M lung it was 18.6%; in the test with HOP-62 NSCLC, 44.7%; in the test with NCI-H460 lung, 13.3%; in the test on HOP-92 NSCLC it was 48.7%. The growth with NCI-H522 lung is 18.6%; with 786-0 renal, 20.2%; in the test on COLO 205 colon it was 1.88% (active).
With `COC(=O)[C@@H](C)C[C@H](Cc1ccccc1)NC(=O)c1csc([C@@H](C[C@H](C(C)C)N(C)C(=O)[C@@H](NC(=O)[C@H]2CCCN2C)C2CC2)OC(C)=O)n1`, the growth was 23.5% with NCI-H23 lung; 24.1% with NCI-H226 lung; 50.9% in the test on NCI-H322M lung; 12.2% in the test with HOP-62 NSCLC; 3.65% (active) with NCI-H460 lung; -6.22% (active) in the test on HOP-92 NSCLC. Further, the growth with NCI-H522 lung was -9.59% (active); with 786-0 renal it was 15.6%; with COLO 205 colon it was -63.1% (active).
Turning to `NC(=O)CNc1ccc([As]=[As]c2ccc(NCC(N)=O)cc2)cc1` (centres undefined), the growth in the test with NCI-H23 lung was 62.2%; in the test on NCI-H226 lung, 49.4%; in the test with NCI-H322M lung, 83.5%; with NCI-H460 lung, 83.2%; in the test on HOP-92 NSCLC, 63.6%; in the test on NCI-H522 lung, 2.53% (active). Further, the growth in the test with A549/ATCC NSCLC is 81%; in the test with 786-0 renal, 29.7%; in the test on COLO 205 colon, 76.8%.
As to `Nc1ccc(OCCNS(=O)(=O)c2cccc(S(=O)(=O)F)c2)c(Cl)c1`, the growth in the test with NCI-H23 lung was 95.5%; in the test with NCI-H226 lung it was 96.5%; with NCI-H322M lung, 87.5%; with NCI-H460 lung, 102%; with HOP-92 NSCLC, 87.5%; in the test with NCI-H522 lung, 74.6%. The values for the growth with A549/ATCC NSCLC, in the test on 786-0 renal and with COLO 205 colon were 84.8%, 88.8% and 110%, respectively.
For `Oc1ccc2c3c1OC1[C@@H](O)CC[C@@]4(O)[C@@H](C2)N(CC2CCC2)CC[C@]314` (some centres undefined), the growth is 104% in the test with NCI-H23 lung; 99.1% in the test on NCI-H226 lung; 97.7% in the test with NCI-H322M lung; 115% with NCI-H460 lung; 86.8% with HOP-92 NSCLC; 86.3% in the test on NCI-H522 lung. In addition, the growth in the test on A549/ATCC NSCLC was 98.9%; in the test with 786-0 renal, 96.6%; in the test on COLO 205 colon, 113%.
As for `COc1ccc(Nc2ccnc3cc(Cl)ccc23)cc1CN(CCCl)CCCl`, the growth with NCI-H23 lung was -46.7% (active); in the test on NCI-H226 lung, 22.9%; with NCI-H322M lung it was -34% (active); in the test on NCI-H460 lung it was -18.2% (active); in the test on HOP-92 NSCLC, -39% (active); in the test on NCI-H522 lung, -47.6% (active). In addition, the growth in the test with 786-0 renal is -53.3% (active); in the test on COLO 205 colon, -37.1% (active).
Consider `NC(=O)C(Br)c1ccccc1` (centres undefined), for which the growth with NCI-H23 lung is 89.9%; with NCI-H226 lung, 88.7%; with NCI-H322M lung, 99.6%; in the test on NCI-H460 lung it was 108%; in the test on HOP-92 NSCLC it was 99.6%; in the test with NCI-H522 lung it was 53.5%. The growth in the test with A549/ATCC NSCLC is 91.8%; in the test on 786-0 renal, 107%; in the test on COLO 205 colon it was 103%.
`CC12CC=CCC1CCC1C2CCC2(C)C(c3ccc(=O)oc3)CCC12O` (centres undefined): the growth with NCI-H23 lung is -44.2% (active); with NCI-H226 lung it was -90.6% (active); in the test on NCI-H322M lung, -19.9% (active); with NCI-H460 lung, -70.4% (active); in the test on HOP-92 NSCLC it was 1.77% (active); in the test with NCI-H522 lung, -19.9% (active). Also, the figures for the growth in the test on A549/ATCC NSCLC, with 786-0 renal and in the test with COLO 205 colon were -37.7% (active), -42.4% (active) and -43.6% (active), respectively.
In the case of `CCCCCCCCC(CO)NCCc1ccccc1` (centres undefined), the growth in the test on NCI-H23 lung was 105%; in the test with NCI-H226 lung, 98.6%; with NCI-H322M lung it was 88.8%; in the test with NCI-H460 lung it was 102%; with HOP-92 NSCLC, 77.9%; with NCI-H522 lung, 73.7%. Also, the results for the growth in the test with A549/ATCC NSCLC, in the test with 786-0 renal and with COLO 205 colon were 83.7%, 102% and 107%, respectively.
